Active and inactive are the calls of the source. Unless noted, no rule for the calls is given here.
Assays:
[1] = anti-His antibody binders, primary screen, artefact control for SMM control protein annotation, biochemical, small-molecule microarray, 635 nm fluorescence (AID 1128); conditions: anti-His Alexa647 antibody binding, higher = more signal;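 also: score merges feature fluorescence with signal-to-noise for each printed compound spot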
[2] = system: Human papillomavirus type 1a E7 protein (residues 1-88); experiment: HPV1a E7 small-molecule binders, primary screen, biochemical, small-molecule microarray, residues 1-88, 635 nm (AID 1129); conditions: small-molecule microarray binding, fluorescence 635 nm; higher = more signal
[3] = target: Focal adhesion kinase 1 (Homo sapiens) (UniProt Q05397); experiment: small-molecule microarray binders of FAK, primary screen, biochemical, 635/667 nm fluorescence, BSA, DTT (AID 1130); conditions: PTK2 binding, 635 nm fluorescence, higher = more signal;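 also: composite of spot emission at 667 nm and signal to noise over triplicate slides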
Focal adhesion kinase 1 (Homo sapiens), sequence (Q05397 whole entry, looked up): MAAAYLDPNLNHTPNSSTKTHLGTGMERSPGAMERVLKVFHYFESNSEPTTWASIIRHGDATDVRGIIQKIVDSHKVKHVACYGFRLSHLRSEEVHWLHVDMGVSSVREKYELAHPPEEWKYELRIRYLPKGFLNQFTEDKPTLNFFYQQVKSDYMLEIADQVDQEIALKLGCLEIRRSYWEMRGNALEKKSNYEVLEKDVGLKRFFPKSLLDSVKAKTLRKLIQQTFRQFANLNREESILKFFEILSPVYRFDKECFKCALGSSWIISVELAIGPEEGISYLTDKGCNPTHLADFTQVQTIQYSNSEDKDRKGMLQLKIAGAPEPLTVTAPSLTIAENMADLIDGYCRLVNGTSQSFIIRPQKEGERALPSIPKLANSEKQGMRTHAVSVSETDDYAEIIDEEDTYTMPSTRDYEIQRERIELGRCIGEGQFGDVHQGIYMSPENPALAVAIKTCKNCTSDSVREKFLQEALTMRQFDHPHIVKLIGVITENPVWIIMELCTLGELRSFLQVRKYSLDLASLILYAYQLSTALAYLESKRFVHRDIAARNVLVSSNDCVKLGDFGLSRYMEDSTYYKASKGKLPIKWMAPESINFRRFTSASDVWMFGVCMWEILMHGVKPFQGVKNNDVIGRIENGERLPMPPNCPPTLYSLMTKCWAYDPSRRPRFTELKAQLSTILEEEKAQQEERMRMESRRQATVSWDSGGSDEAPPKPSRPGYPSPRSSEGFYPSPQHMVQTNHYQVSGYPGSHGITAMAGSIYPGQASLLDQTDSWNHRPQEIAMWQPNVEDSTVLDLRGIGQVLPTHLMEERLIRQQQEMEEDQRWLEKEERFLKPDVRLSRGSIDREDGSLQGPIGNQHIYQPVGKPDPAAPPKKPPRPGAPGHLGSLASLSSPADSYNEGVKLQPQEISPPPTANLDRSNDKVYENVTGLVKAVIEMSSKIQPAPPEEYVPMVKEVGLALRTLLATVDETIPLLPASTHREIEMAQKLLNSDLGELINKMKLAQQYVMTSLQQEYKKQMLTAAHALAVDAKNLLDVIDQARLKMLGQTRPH

[4] = system: Fibrinogen (Alexa647-labelled); experiment: fibrinogen binders on compound microarrays, profiling panel, artefact control for SMM control-protein annotation, biochemical, small-molecule microarray, 635/667 nm fluorescence (AID 1131); conditions: fibrinogen-A647 binding fluorescence, higher = more signal;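 also: z-score merges 667 nm fluorescence with per-spot signal-to-noise over triplicate slides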
[5] = target: Follistatin (Homo sapiens) (UniProt P19883); experiment: follistatin binders on small-molecule microarrays, primary screen, biochemical, small-molecule microarray, 635/667 nm fluorescence (AID 1132); conditions: FST binding, 635 nm fluorescence, higher = more signal
Follistatin (Homo sapiens), sequence (P19883 whole entry, looked up): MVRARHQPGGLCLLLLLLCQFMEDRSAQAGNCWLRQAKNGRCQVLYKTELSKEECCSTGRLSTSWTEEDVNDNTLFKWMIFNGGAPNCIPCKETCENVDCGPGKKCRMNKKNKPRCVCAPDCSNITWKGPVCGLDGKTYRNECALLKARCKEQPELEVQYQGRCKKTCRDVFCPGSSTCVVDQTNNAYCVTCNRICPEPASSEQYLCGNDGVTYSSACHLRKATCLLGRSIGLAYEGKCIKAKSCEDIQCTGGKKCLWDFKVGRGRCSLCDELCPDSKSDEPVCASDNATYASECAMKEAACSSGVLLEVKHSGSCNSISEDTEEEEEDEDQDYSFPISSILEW

[6] = target: Fibroblast growth factor 2 (Homo sapiens) (UniProt P09038); experiment: FGF2 binders on small-molecule microarrays, primary screen, biochemical, small-molecule microarray, 635/667 nm fluorescence (AID 1133); conditions: small-molecule microarray binding, FGF2, fluorescence 635/667; higher = more signal
Fibroblast growth factor 2 (Homo sapiens), sequence (P09038 whole entry, looked up): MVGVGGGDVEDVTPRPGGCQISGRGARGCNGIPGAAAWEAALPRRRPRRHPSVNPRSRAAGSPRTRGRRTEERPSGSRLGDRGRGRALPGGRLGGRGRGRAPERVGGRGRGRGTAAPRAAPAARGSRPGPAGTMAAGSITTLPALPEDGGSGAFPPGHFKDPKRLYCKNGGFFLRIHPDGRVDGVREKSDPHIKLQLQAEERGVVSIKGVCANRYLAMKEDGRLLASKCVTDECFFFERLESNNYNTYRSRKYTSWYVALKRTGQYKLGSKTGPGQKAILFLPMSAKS

[7] = mitochondrial membrane potential change in A549 cells, profiling panel, cell-based, JC-1 fluorescence, basal, 24 h, 100 nL (AID 1138); conditions: higher = more signal;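 also: A549 lung adenocarcinoma cells under basal conditions with no added stimulus; test concentration not given here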
Lefty1 = Lefty1 binders on small-molecule microarrays, primary screen, biochemical, small-molecule microarray, 635/667 nm fluorescence (AID 1139); conditions: small-molecule microarray binding, fluorescence 635/667; higher = more signal
[8] = system: wheat germ agglutinin (Triticum aestivum), Alexa647-labelled; experiment: wheat germ agglutinin binders on compound microarrays, profiling panel, artefact control for SMM control-protein annotation, biochemical, small-molecule microarray, 635/667 nm fluorescence (AID 1140); conditions: WGA-A647 binding, 635 nm fluorescence, higher = more signal;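 also: score merges 667 nm feature emission with signal to noise over triplicate slides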
[9] = target: Luciferin 4-monooxygenase (Photinus pyralis) (UniProt P08659); experiment: firefly luciferase enzyme inhibitors, primary screen, biochemical, luminescence, purified enzyme, 2006 set (AID 1141); conditions: SteadyGlo luminescence, 30 min, higher = more signal, called active from +8 up or from −8 down;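 also: cell-free assay with purified firefly luciferase at 100 ng per well in PBS; test concentration not given here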
Luciferin 4-monooxygenase (Photinus pyralis), sequence (P08659 whole entry, looked up): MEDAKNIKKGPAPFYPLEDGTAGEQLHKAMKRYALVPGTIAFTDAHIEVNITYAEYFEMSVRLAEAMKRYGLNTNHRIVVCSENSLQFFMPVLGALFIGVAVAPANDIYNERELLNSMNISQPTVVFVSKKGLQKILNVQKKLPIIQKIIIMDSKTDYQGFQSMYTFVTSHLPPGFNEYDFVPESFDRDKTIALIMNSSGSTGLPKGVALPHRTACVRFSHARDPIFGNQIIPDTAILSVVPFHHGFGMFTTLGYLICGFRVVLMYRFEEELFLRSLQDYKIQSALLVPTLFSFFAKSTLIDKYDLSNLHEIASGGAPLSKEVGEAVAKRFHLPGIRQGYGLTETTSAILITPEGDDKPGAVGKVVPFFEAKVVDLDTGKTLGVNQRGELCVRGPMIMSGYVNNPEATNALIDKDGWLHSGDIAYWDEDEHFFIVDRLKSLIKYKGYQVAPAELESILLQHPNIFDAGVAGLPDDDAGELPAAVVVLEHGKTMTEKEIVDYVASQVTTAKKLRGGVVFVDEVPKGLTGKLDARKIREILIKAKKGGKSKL

[10] = system: Wnt5a (protein binding on small-molecule microarray); experiment: Wnt5a binders on small-molecule microarray, primary screen, biophysical, 635/667 nm fluorescence (AID 1142); conditions: 635 nm fluorescence, higher = more signal;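 also: fluorescence read at 667 nm with signal to noise per printed feature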
[11] = cell viability in Huh7 cells, primary screen, cytotoxicity control for HCV replication inhibitor project, CellTiter-Glo luminescence, basal, 48 h (AID 1143); conditions: Huh7 HCV replicon, higher = more signal, called active from +8 up or from −8 down;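 also: Huh7 hepatoma cells carrying a hepatitis C replication reporter with no stimulus; test concentration not given here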
[12] = P. aeruginosa biofilm formation inhibitors, primary screen, PAO1 strain, BacTiter-Glo luminescence, LB-PBS (AID 1144); conditions: 12 h, higher = more signal
[13] = CREB reporter modulators without forskolin, primary screen, cell-based, PC12, CRE-LacZ reporter, unstimulated (AID 1145); conditions: no forskolin, luminescence, 4.5 h, higher = more signal, called active from +8 up or from −8 down
[14] = CREB reporter modulators under forskolin, primary screen, cell-based, PC12, CRE-LacZ reporter, forskolin-stimulated (AID 1146); conditions: luminescence, 4.5 h, higher = more signal, called active from +8 up or from −8 down;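 also: PC12 cells with 6xCRE LacZ reporter stimulated by forskolin 10 µM; beta-galactosidase reporter signal reflecting CREB driven transcription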
[15] = target: Streptavidin (Streptomyces avidinii) (UniProt P22629); experiment: streptavidin binders on small-molecule microarray, primary screen, artefact control for SMM compound annotation, biophysical, 635/667 nm fluorescence (AID 1147); conditions: streptavidin binding, higher = more signal;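 also: signal reflects streptavidin binding to arrayed compounds as a control protein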
Streptavidin (Streptomyces avidinii), sequence (P22629 whole entry, looked up): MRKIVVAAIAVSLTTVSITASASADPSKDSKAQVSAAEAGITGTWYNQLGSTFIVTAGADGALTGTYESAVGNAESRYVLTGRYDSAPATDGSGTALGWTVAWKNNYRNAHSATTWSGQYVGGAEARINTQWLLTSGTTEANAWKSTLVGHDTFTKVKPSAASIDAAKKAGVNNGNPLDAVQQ

[16] = small-molecule binders of probe aInhba, primary screen, biochemical, small-molecule microarray, 635/667 nm fluorescence (AID 1148); conditions: higher = more signal;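 also: score merges 667nm spot fluorescence with signal-to-noise for antibody binding to printed compounds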
Torsin-1A (Homo sapiens) [17] = target: Torsin-1A (Homo sapiens) (UniProt O14656); experiment: torsin A binders from cell lysate, primary screen, small-molecule microarray, wild-type, 635/667 nm (AID 1149); conditions: COS7 hTOR1A-WT lysate, 635 nm fluorescence, higher = more signal
Torsin-1A (Homo sapiens), sequence (O14656 whole entry, looked up): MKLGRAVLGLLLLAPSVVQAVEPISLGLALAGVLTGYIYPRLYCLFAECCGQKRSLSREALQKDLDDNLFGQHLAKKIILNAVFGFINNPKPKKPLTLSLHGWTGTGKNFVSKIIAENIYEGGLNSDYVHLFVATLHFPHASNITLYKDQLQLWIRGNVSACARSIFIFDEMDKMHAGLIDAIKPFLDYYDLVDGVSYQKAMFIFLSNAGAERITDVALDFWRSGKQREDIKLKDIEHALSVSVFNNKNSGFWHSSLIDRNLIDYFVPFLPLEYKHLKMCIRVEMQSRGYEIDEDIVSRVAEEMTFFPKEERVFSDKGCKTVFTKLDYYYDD

Torsin-1A (Homo sapiens) [18] = target: Torsin-1A (Homo sapiens) (UniProt O14656); experiment: small-molecule binders of mutant TOR1A in lysate, primary screen, cell lysate, small-molecule microarray, COS7 lysate, 635/667 nm fluorescence (AID 1150); conditions: COS7 hTOR1A mutant lysate, 635 nm fluorescence, higher = more signal;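 also: score pools 667 nm emission and signal to noise measuring lysate protein binding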
[19] = system: Sonic hedgehog protein (Shh); experiment: small-molecule binders of Shh protein, primary screen, biochemical, small-molecule microarray, 635/667 nm fluorescence (AID 1151); conditions: small-molecule microarray binding, 635 nm fluorescence; higher = more signal;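 also: Shh protein binding to compounds spotted on small-molecule microarray slides; score combines spot fluorescence intensity with signal-to-noise across triplicate slides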

SMILES | composite z-score [1] | composite z-score [2] | composite z-score [3] | composite z-score [4] | composite z-score [5] | composite z-score [6] | z-score [7] | composite z-score (Lefty1) | composite z-score [8] | z-score [9] | composite z-score [10] | z-score [11] | z-score [12] | z-score [13] | z-score [14] | composite z-score [15] | composite z-score [16] | composite z-score (Torsin-1A (Homo sapiens) [17]) | composite z-score (Torsin-1A (Homo sapiens) [18]) | composite z-score [19]
O=C(NCC(F)(F)F)[C@@H]1c2ccccc2C(=O)N(Cc2ccc(OC(F)(F)F)cc2)[C@H]1c1ccc(CO)cc1 | 0.191 | -0.0826 | 0.518 | -0.344 | 1.02 | 0.45 | 0.845 | 0.713 | 0.444 | 1.36 (inactive) | 0.119 | -2.41 (inactive) | -0.652 (inactive) | 0.531 (inactive) | 0.118 (inactive) | -0.176 | -0.0672 | 0.176 | -0.0108 | 1.74
Cc1ccccc1C(O)C1C=CC2C(=O)N(C)C(=O)C2N1N(c1ccccc1)c1ccccc1 (stereo not given) | 1.13 | -0.298 | -0.128 | 0.354 | 0.799 | -0.0234 | 0.429 | -0.543 | 0.641 | -0.609 (inactive) | 0.613 | -0.0897 (inactive) | -0.588 (inactive) | -0.136 (inactive) | -0.0376 (inactive) | 0.115 | 1.15 | -0.0241 | 0.0289 | 0.188
COCCOC(=O)N1C(=O)[C@@]2(c3cc(C#Cc4ccc(OC)cc4)ccc31)[C@H](c1ccccc1OCCO)N1[C@H](c3ccccc3)[C@H](c3ccccc3)OC(=O)[C@H]1[C@@H]2C(=O)N1CCCCCCC1 | 0.623 | 1.2 | 0.701 | -0.183 | 1.51 | 1.73 | -0.775 | 1.23 | 1.33 | -0.246 (inactive) | 1.28 | -4.35 (inactive) | -2.23 (inactive) | -1.42 (inactive) | -0.693 (inactive) | 2.64 | 1.56 | 2.72 | 2.09 | 2.04
COCCOC(=O)N1C(=O)[C@@]2(c3ccccc31)[C@H](C(=O)N1CCN(c3ncccn3)CC1)[C@H]1C(=O)O[C@H](c3ccccc3)[C@H](c3ccccc3)N1[C@@H]2c1ccc(O)cc1 | 1.12 | 0.613 | 0.585 | 0.675 | -0.147 | 0.173 | -0.189 | 0.0567 | 0.875 | -0.378 (inactive) | 0.135 | -2.65 (inactive) | 0.0365 (inactive) | 0.631 (inactive) | -0.484 (inactive) | 0.284 | -0.41 | -0.396 | -0.35 | 1.07
COc1cc2c(cc1OC)CN(C(=O)[C@@H]1[C@H]3C(=O)O[C@H](c4ccccc4)[C@H](c4ccccc4)N3[C@H](c3ccc(OCCO)cc3)[C@@]13C(=O)Nc1ccc(C#CC4(O)CCCCCC4)cc13)CC2 | 0.367 | 1.18 | -0.226 | 0.966 | 1.41 | 1.13 | -0.989 | 1.38 | 0.831 | -7.42 (inactive) | 0.754 | -3.13 (inactive) | -1.35 (inactive) | -0.608 (inactive) | 0.419 (inactive) | 1.51 | -0.164 | 0.746 | 1.09 | 1.44
C=CCC(OC(C)=O)[C@@H]1[C@@H](N(Cc2ccc(-c3cccc(C(F)(F)F)c3)o2)C(=O)c2ccc(C)cc2)c2cc(OCCCO)ccc2N1C(=O)c1ccc2ccccc2c1 (stereo not given in full) | -0.276 | -0.207 | 0.187 | 0.188 | 0.908 | 0.0013 | 1.23 | 0.398 | -0.0998 | -0.0536 (inactive) | 0.0344 | -0.478 (inactive) | -1.39 (inactive) | -0.519 (inactive) | 0.291 (inactive) | 0.203 | -0.024 | -0.361 | -0.0628 | 0.772
O=C1O[C@H](c2ccccc2)[C@H](c2ccccc2)N2[C@H]1[C@@H](C(=O)Nc1nc3ccccc3s1)[C@]1(C(=O)Nc3ccc(C#CCCO)cc31)[C@H]2c1ccc(O)cc1 | 0.917 | 1.18 | 0.306 | 0.982 | 1.26 | 0.585 | -2.34 | 1.23 | 1.1 | 0.198 (inactive) | -0.11 | 0.358 (inactive) | -0.911 (inactive) | -0.141 (inactive) | -0.782 (inactive) | 1.09 | -0.176 | 0.232 | 0.7 | 1.36
COC(=O)c1c2oc(c1C(=O)OC)C(=O)N(Cc1ccccc1)Cc1cn(nn1)C[C@H](Cc1ccccc1)NC(=O)N[C@H](CO)CC2 | 0.402 | 0.848 | -0.0924 | 0.961 | 0.183 | -0.107 | 0.534 | 0.717 | 0.134 | 0.978 (inactive) | 0.131 | -1.84 (inactive) | -1.12 (inactive) | 0.964 (inactive) | -1.16 (inactive) | -0.25 | -0.154 | -0.0053 | 0.218 | 0.346
C=C[C@@H](COC(C)=O)N(C(=O)OC(C)(C)C)S(=O)(=O)c1ccc(Br)cc1 | 1.5 | 0.966 | 0.233 | 0.741 | 1.53 | 1.89 | 0.307 | 1.65 | 1.1 | -0.149 (inactive) | 0.423 | -0.284 (inactive) | 1.01 (inactive) | 0.391 (inactive) | -0.739 (inactive) | 0.802 | -0.231 | 0.814 | 0.559 | 2.16
COCCOC(=O)N1C(=O)[C@@]2(c3cc(C#CC4(O)CCCCCC4)ccc31)[C@H](c1ccc(O)cc1)N1[C@H](c3ccccc3)[C@H](c3ccccc3)OC(=O)[C@H]1[C@@H]2C(=O)NC[C@H](O)c1ccccc1 | 0.496 | 1.16 | 0.987 | 0.87 | 1.26 | 1.64 | -0.939 | 1.28 | 0.733 | -0.001 (inactive) | 0.677 | -1.48 (inactive) | -0.277 (inactive) | 0.712 (inactive) | -0.61 (inactive) | 0.383 | -0.125 | 0.116 | 1.09 | 1.21
